Test [1] is described as follows: inhibitors of TNFa-induced NFkB p65 translocation, primary screen, imaging, HUVEC, MLSMR starter and 10KST1 sets (AID 438).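 Also: compound added about 3h40 before a 20 min TNFalpha stimulation.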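 As to inhibition: signal is the nuclear over cytoplasmic p65 intensity ratio per well.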 To be noted: HUVEC TNFa-induced p65 nuclear translocation; cell count: measured here: nuclei count (cytotoxicity indicator), at 2.08 µM; inhibition: at 2 µM, stronger effect = higher value, 0% TNFa-plus-vehicle, 100% no-TNFa wells.
The nature of test [2]: reduction of polyQ htt aggregates in cells – imaging, exon1htt(103Q)mCFP cells, high-content imaging, primary screen (AID 483;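 active = visual image review flags a hit and inhibition of aggregation exceeds 20%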;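 also: compound exposure lasted 3 days before fixation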;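 as to nuclei count: percent of the per-plate median nuclei count of sample wells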). The following applies: exon1htt(103Q)mCFP cell line, aggregate imaging, at 2 µM; inhibition of aggregation: stronger effect = higher value; nuclei count: measured here: cell count, toxicity.
Test [3] can be described thus: endothelial E-selectin expression blockers – imaging, HUVEC, immunofluorescence, MLSMR starter and 10KST1 sets, primary screen (AID 487;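 active = visually confirmed hit in the image check and inhibition above 20%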;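 as to inhibition: signal is fraction of cell area covered by stained E-selectin grains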;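 as to nuclei count: 100% = median nuclei count of all wells on the same plate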). The following applies: HUVEC TNFalpha-induced E-selectin immunofluorescence imaging, at 2 µM; inhibition: stronger effect = higher value; nuclei count: measured here: cell number, toxicity.
For test [4], the target named is Voltage-gated potassium channel subunit beta-2 (Rattus norvegicus) (UniProt P62483). Nature of the test: inhibitors of rat Kvbeta2 reductase activity – biochemical, NADPH fluorescence, primary screen (AID 622;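 active = fluorescence slope higher than the sample average by over 3 SD, cut at about -0.22 in these data, passing the limit was not always enough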;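 also: slope of raw intensity against log time taken from 70 to 1610 s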). The following applies: recombinant KvBeta, 4-cyanobenzaldehyde reduction, at 10 µM, stronger effect = higher value.
Test [5] shares this target. Nature of the test: enhancers of rat Kvbeta2 NADPH turnover – biochemical, NADPH fluorescence, primary screen (AID 623;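 active = NADPH fluorescence slope more negative than the mean of all samples by about 3 SD, 99.7% confidence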;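 also: fluorescence intensity change per second fitted from 20 to 320 s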). To be noted: Recombinant KvBeta, NADPH fluorescence decrease slope, 10 min; at 10 µM; stronger effect = lower value.
For test [6], the target named is Alpha-2C adrenergic receptor (Homo sapiens) (UniProt P18825). Nature of the test: compounds altering alpha2C-coupled GIRK flux – cell-based, HEK293 alpha2C/GIRK1/2, thallium flux, primary screen (AID 624;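 active = fluorescence slope after compound addition differing from the mean of all screened samples at 99.7% confidence, in either direction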;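 also: slope of fluorescence ratio to pre-addition baseline per second over 15 to 24 s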). To be noted: thallium flux BTC fluorescence, at 10 µM, actives lie on both sides.
Test [7] is described as follows: blockers of RIG-like receptor reporter activation – cell-based, Sendai virus stimulus, luciferase, 10K MLSCN set, TLR/RLR signaling modifier project, primary screen (AID 602276;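 active = inhibition at or above 50% at 10 µM; inactive = inhibition below 50%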;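 also: firefly luciferase from ISG56 promoter only with Renilla not read in this screen; 0% = Sendai virus plus DMSO and 100% = medium plus DMSO without virus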). The following applies: HEK293 RL24 IRF3 luciferase reporter, at 10 µM, stronger effect = higher value. A general note: A reporter such as luciferase makes a cellular process visible.
The nature of test [8]: TLR3 IRF3 reporter activation blockers – cell-based, poly I:C stimulus, luciferase, 10K MLSCN set, primary screen (AID 602277;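 active = inhibition of the reporter signal at or above 50%; inactive = inhibition below 50%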). The following applies: HEK293-TLR3 RL24 IRF3 luciferase reporter, at 10 µM, stronger effect = higher value.

13 compounds from PubChem BioAssay can be followed below.

Activity calls are given as the source filed them.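 The calls were made as follows, unless noted: active = inhibition above 20% together with a positive visual image hit; inconclusive = visual image hit but inhibition not above 20%; inactive = no visual image hit.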

Sequence of Alpha-2C adrenergic receptor (Homo sapiens) (P18825 whole entry, looked up): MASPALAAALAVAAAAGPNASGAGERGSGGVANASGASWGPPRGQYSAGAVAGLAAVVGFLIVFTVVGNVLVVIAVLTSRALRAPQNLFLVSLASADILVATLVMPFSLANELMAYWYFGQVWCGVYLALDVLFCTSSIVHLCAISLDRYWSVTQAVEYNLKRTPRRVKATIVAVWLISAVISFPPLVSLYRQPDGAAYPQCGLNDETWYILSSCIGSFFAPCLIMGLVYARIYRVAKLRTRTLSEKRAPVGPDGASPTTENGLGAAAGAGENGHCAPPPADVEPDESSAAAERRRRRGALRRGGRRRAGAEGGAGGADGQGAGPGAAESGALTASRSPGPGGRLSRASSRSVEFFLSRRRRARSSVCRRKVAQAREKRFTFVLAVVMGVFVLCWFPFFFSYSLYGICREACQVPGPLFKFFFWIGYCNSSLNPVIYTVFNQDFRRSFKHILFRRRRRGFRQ
Sequence of Voltage-gated potassium channel subunit beta-2 (Rattus norvegicus) (P62483 whole entry, looked up): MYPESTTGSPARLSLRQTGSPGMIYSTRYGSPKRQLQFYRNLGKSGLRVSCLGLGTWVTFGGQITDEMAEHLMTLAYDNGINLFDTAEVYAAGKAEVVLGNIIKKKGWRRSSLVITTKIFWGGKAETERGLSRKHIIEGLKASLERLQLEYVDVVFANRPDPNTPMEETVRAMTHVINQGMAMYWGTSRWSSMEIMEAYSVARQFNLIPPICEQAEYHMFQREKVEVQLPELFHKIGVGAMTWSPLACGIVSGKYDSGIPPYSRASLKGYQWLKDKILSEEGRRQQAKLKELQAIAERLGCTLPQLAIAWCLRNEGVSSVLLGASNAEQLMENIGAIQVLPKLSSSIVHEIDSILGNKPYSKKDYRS

For orientation: inhibition means the drop in the measured response relative to a control, in per cent. Turning to `Cn1nc(CC(=O)Nc2ccc(N3CCN(C(=O)OC(C)(C)C)CC3)cc2)c2ccccc2c1=O`, the cell count in test [1] came out at 639. Further, the inhibition was -32.6% (inactive) in test [1], -34.7% (inactive) in test [3], -10.5% (inactive) in test [7] and -50.4% (inactive) in test [8]. Further, the inhibition of aggregation in test [2] is -11.8% (inactive). For the same compound, the nuclei count in test [2] came to 91.2%; in test [3] it was 99%. Besides, the fluorescence slope in test [4] is -0.493 (inactive). In addition, the NADPH fluorescence slope in test [5] is 8.9e-05 (inactive). Also, the slope in test [6] was 0.00619 (inactive).
With `CCCCNC(=O)OCCNC(=O)NC`, the cell count in test [1] worked out at 314. For the same compound, the inhibition in test [1] is 2.9% (inactive); in test [3] it was -62.2% (inactive); in test [7], 7.22% (inactive); in test [8], 2.44% (inactive). Also, the inhibition of aggregation in test [2] was -7.8% (inactive). For the same compound, the nuclei count was 100% in test [2] and 107% in test [3]. The fluorescence slope in test [4] is -0.317 (inactive). The NADPH fluorescence slope in test [5] was -2.2e-05 (inactive). Besides, the slope in test [6] was 0.00519 (inactive).
As to `O=C(OCc1cc2ccccc2[nH]c1=O)c1ccco1`, the cell count in test [1] was 234. Also, the inhibition in test [1] is 5.6% (inactive); in test [3], 40.8% (inactive); in test [7], 4.98% (inactive); in test [8] it was 31.1% (inactive). In addition, the inhibition of aggregation in test [2] was 1.7% (inactive). For the same compound, the nuclei count stood at 87.3% in test [2] and 96.9% in test [3]. In addition, the fluorescence slope in test [4] is -0.476 (inactive). The NADPH fluorescence slope in test [5] was -6e-05 (inactive). Moreover, the slope in test [6] is 0.0037 (inactive).
`Cc1ccc(-n2nnnc2SCC(=O)c2cc(C)n(-c3cc(C)on3)c2C)cc1`: the cell count in test [1] is 844. The inhibition in test [1] was -12.4% (inactive); in test [3], -36.4% (inactive); in test [7], 12.6% (inactive); in test [8] it was 18.7% (inactive). For the same compound, the inhibition of aggregation in test [2] is -7.8% (inactive). The results for the nuclei count in test [2] and in test [3] were 101% and 106%, respectively. Moreover, the fluorescence slope in test [4] is -0.595 (inactive). Moreover, the NADPH fluorescence slope in test [5] is 8.7e-07 (inactive). The slope in test [6] was 0.00585 (inactive).
As for `O=C(Nc1nc(-c2ccc(S(=O)(=O)N3CCCC3)cc2)cs1)C1COc2ccccc2O1` (stereo not drawn), the cell count in test [1] was found to be 731. The inhibition in test [1] is 3.6% (inactive); in test [3], 24% (inactive); in test [7] it was 7.86% (inactive); in test [8], 2.65% (inactive). For the same compound, in test [2], the inhibition of aggregation was -24.6% (inactive). The figures for the nuclei count in test [2] and in test [3] were 91.5% and 81.4%, respectively. The fluorescence slope in test [4] is -0.413 (inactive). In addition, the NADPH fluorescence slope in test [5] was -2.5e-05 (inactive). The slope in test [6] was 0.00956 (active).
For `Cc1nn(C(=O)c2cc3sccc3[nH]2)c(C)c1C`, the cell count in test [1] is 574. For the same compound, the inhibition in test [1] is -11.9% (inactive); in test [3], -65.4% (inactive); in test [7], -8.25% (inactive); in test [8], -82.9% (inactive). The inhibition of aggregation in test [2] was 0.1% (inactive). For the same compound, the nuclei count in test [2] came to 95.1%; in test [3], 104%. Also, in test [4], the fluorescence slope is -0.416 (inactive). Moreover, the NADPH fluorescence slope in test [5] is -2.7e-05 (inactive). Also, in test [6], the slope was 0.00333 (inactive).
As for `CCSc1nncn1/N=C/c1ccc(OC)c(OC)c1`, the cell count in test [1] stood at 403. The inhibition is -9.6% (inactive) in test [1], 39.9% (inactive) in test [3], -8.45% (inactive) in test [7] and -5.17% (inactive) in test [8]. For the same compound, the inhibition of aggregation in test [2] is 32.4% (inactive). Further, the nuclei count came out at 89.8% in test [2] and 82.5% in test [3]. In test [4], the fluorescence slope is -0.319 (inactive). Also, the NADPH fluorescence slope in test [5] is 2e-05 (inactive). For the same compound, in test [6], the slope was 0.00581 (inactive).
With `O=C(Nc1ccc2snnc2c1)N1CCN(c2ccccc2)CC1`, the cell count in test [1] amounted to 454. Besides, the inhibition in test [1] is 1.6% (inactive); in test [3] it was 0.3% (inactive); in test [7] it was 4.94% (inactive); in test [8], -57.8% (inactive). Moreover, the inhibition of aggregation in test [2] is 0.7% (inactive). The nuclei count in test [2] worked out at 101%; in test [3], 117%. In test [4], the fluorescence slope was -0.425 (inactive). In addition, the NADPH fluorescence slope in test [5] is 7.2e-06 (inactive). The slope in test [6] is 0.00518 (inactive).
Take `CCN(CC)CCN1C(=O)Cn2c(C)c(C)c3cccc1c32`: the cell count in test [1] came to 426. For the same compound, the inhibition in test [1] is -6.7% (inactive); in test [3], -102% (inactive); in test [7], 15% (inactive); in test [8], 24.1% (inactive). Moreover, in test [2], the inhibition of aggregation was 18.6% (inactive). Also, the nuclei count in test [2] was determined as 93.7%; in test [3] it was 232%. In test [4], the fluorescence slope is -0.434 (inactive). Also, the NADPH fluorescence slope in test [5] was -1.1e-05 (inactive). The slope in test [6] was 0.00506 (inactive).
As for `O=C(O)C1CC=CCC1C(=O)Nc1ccc(S(=O)(=O)N2CCCc3ccccc32)cc1` (stereo not drawn), the cell count in test [1] amounted to 335. Moreover, the inhibition is -7.5% (inactive) in test [1], -43.1% (inactive) in test [3], 46% (inactive) in test [7] and -62.7% (inactive) in test [8]. For the same compound, the inhibition of aggregation in test [2] was -17.2% (inactive). For the same compound, the nuclei count was determined as 92.3% in test [2] and 126% in test [3]. For the same compound, the fluorescence slope in test [4] was -0.599 (inactive). The NADPH fluorescence slope in test [5] was -3.1e-05 (inactive). For the same compound, in test [6], the slope was 0.00437 (inactive).
`O=C(CN(c1ccc(F)cc1)S(=O)(=O)c1ccc2c(c1)OCCO2)Nc1ccc2c(c1)OCO2`: in test [1], the cell count came out at 795. Moreover, the inhibition in test [1] is -6.1% (inactive); in test [3], -49.1% (inactive); in test [7] it was 16.4% (inactive); in test [8], 16.1% (inactive). Moreover, the inhibition of aggregation in test [2] is -28.9% (inactive). The nuclei count in test [2] was determined as 105%; in test [3], 114%. Besides, the fluorescence slope in test [4] was -0.485 (inactive). For the same compound, in test [5], the NADPH fluorescence slope was -3.3e-05 (inactive). Moreover, the slope in test [6] was 0.00328 (inactive).
As to `Cc1cc2ccccc2c(=O)n1CC(=O)N(C)c1ccc(F)cc1`, in test [1], the cell count turned out to be 629. For the same compound, the inhibition is -4.7% (inactive) in test [1], -74.2% (inactive) in test [3], 2.03% (inactive) in test [7] and 9.91% (inactive) in test [8]. In addition, the inhibition of aggregation in test [2] is -4.1% (inactive). Besides, the figures for the nuclei count in test [2] and in test [3] were 98% and 103%, respectively. Further, the fluorescence slope in test [4] was -0.353 (inactive). Also, the NADPH fluorescence slope in test [5] is -5.6e-05 (inactive). Moreover, in test [6], the slope is 0.00579 (inactive).
As to `COc1cc(C2c3c(oc4c(C)cc(C)cc4c3=O)C(=O)N2Cc2cccnc2)ccc1O` (stereo not drawn), the cell count in test [1] was found to be 627. Further, the inhibition is -2.7% (inactive) in test [1], 12.8% (inactive) in test [3], 16.4% (inactive) in test [7] and 21.2% (inactive) in test [8]. Also, in test [2], the inhibition of aggregation was 0.2% (inactive). In addition, the nuclei count is 107% in test [2] and 99.8% in test [3]. In test [4], the fluorescence slope was -0.476 (inactive). Further, the NADPH fluorescence slope in test [5] is -3.3e-05 (inactive). Moreover, the slope in test [6] was 0.00579 (inactive).
